Results as given in the supplement of paper PMC6522484.
± gives the standard deviation of the averaged measurements.

Key:
[1] = tested on: DLD1; experiment: cell viability (CellTiter-Glo) relative to plate median (fraction of plate median); higher = more viable cells; conditions: 5 µM; treatment time 24 h; reporter: 7TFP
How it was run: (§1)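 Colorectal cancer cell lines stably transduced with lentiviral TCF/Wnt firefly luciferase reporters (7TFP or TCF4/Wnt) were seeded in 384-well plates. 24 h later they received library compounds at a final 5 µM for 24 h. Parallel plates were read for firefly luciferase or CellTiterGlo luminescence on a Tecan F500 reader. Each well's signal was normalised to the plate median (webcellHTS2, additive, no log transformation), and the mean of two independent replicates is reported.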

[2] = tested on: HCT116; experiment: as above; conditions: 5 µM; treatment time 24 h; reporter: TCF4/Wnt
How it was run: as §1

[3] = tested on: SW480; experiment: as above; conditions: 5 µM; treatment time 24 h; reporter: 7TFP
How it was run: as §1

[4] = tested on: DLD1; experiment: TCF/Wnt firefly luciferase reporter signal relative to plate median (fraction of plate median); higher = higher Wnt reporter signal; conditions: 5 µM; treatment time 24 h; reporter: 7TFP
How it was run: as §1

[5] = tested on: SW480; experiment: as above; conditions: 5 µM; treatment time 24 h; reporter: 7TFP
How it was run: as §1

Compound `CCN(CC)C(=S)SSC(=S)N(CC)CC` has a cell viability [1] of 0.764 ± 0.14, a cell viability [2] of 0.504 ± 0.17 and a cell viability [3] of 0.938 ± 0.12. The “TCF/Wnt firefly luciferase reporter signal” value [4] was 1.02 ± 0.41 and the “TCF/Wnt firefly luciferase reporter signal” value [5] was 0.842 ± 0.043.

Compound `CNCCCC12CCC(c3ccccc31)c1ccccc12` has a cell viability [1] of 1.07 ± 0.085, a cell viability [2] of 1.085 ± 0.0071 and a cell viability [3] of 1.07 ± 0.071. For the same compound, the “TCF/Wnt firefly luciferase reporter signal” value [4] was 1.04 ± 0.035 and the “TCF/Wnt firefly luciferase reporter signal” value [5] was 1.1 ± 0.042.

Compound `CC(=O)O[C@H]1CC[C@]2(C)[C@H]3CC=C4[C@@H]5CC(C)(C)CC[C@]5(C)CC[C@@]4(C)[C@]3(C)CC[C@H]2C1(C)C` [beta-AMYRIN ACETATE] has a cell viability [1] of 0.982 ± 0.054, a cell viability [2] of 0.965 ± 0.025 and a cell viability [3] of 1.03 ± 0.021. For the same compound, the “TCF/Wnt firefly luciferase reporter signal” value [4] was 1.145 ± 0.0071 and the “TCF/Wnt firefly luciferase reporter signal” value [5] was 1.07 ± 0.014.

`COc1cc(C(=O)NCc2ccc(OCCN(C)C)cc2)cc(OC)c1OC` showed a cell viability [1] of 0.99 ± 0.057, a cell viability [2] of 1 ± 0.13 and a cell viability [3] of 0.996 ± 0.077. The “TCF/Wnt firefly luciferase reporter signal” value [4] was 0.871 ± 0.12 and the “TCF/Wnt firefly luciferase reporter signal” value [5] was 0.851 ± 0.06.

`CN[C@@H]1[C@@H](O[C@H]2O[C@H](CO)[C@@H](N)[C@H](O)[C@H]2O)OC2C[C@@H](N)[C@@H](O[C@H]3[C@H](O)[C@@H](O)[C@H](N)C[C@@H]3N)OC2[C@@H]1O` (stereo not given in full) gave a cell viability [1] of 0.893 ± 0.0028, a cell viability [2] of 0.952 ± 0.03 and a cell viability [3] of 0.965 ± 0.037. For the same compound, the “TCF/Wnt firefly luciferase reporter signal” value [4] was 1.08 ± 0.028 and the “TCF/Wnt firefly luciferase reporter signal” value [5] was 0.88 ± 0.11.

`CC(C)=CCC1=C(O)C(=O)c2ccccc2C1=O` showed a cell viability [1] of 1.055 ± 0.0071, a cell viability [2] of 1.07 ± 0.064 and a cell viability [3] of 1.02 ± 0.028. For the same compound, the “TCF/Wnt firefly luciferase reporter signal” value [4] was 1.15 ± 0.092 and the “TCF/Wnt firefly luciferase reporter signal” value [5] was 1.04 ± 0.064.

`NC1(C(=O)O)CC1` showed a cell viability [1] of 0.997 ± 0.061, a cell viability [2] of 0.9665 ± 0.0021 and a cell viability [3] of 0.9795 ± 0.0064. For the same compound, the “TCF/Wnt firefly luciferase reporter signal” value [4] was 0.885 ± 0.045 and the “TCF/Wnt firefly luciferase reporter signal” value [5] was 0.919 ± 0.059.

`COC(=O)[C@@]1(C)CCC[C@]2(C)c3ccc(O)c(C(C)C)c3CCC12` (stereo not given in full) showed a cell viability [1] of 1.03 ± 0.028, a cell viability [2] of 0.982 ± 0.096 and a cell viability [3] of 1.03 ± 0.028. The “TCF/Wnt firefly luciferase reporter signal” value [4] was 0.892 ± 0.046 and the “TCF/Wnt firefly luciferase reporter signal” value [5] was 0.88 ± 0.049.

With `CC1(C)NC(=O)N(c2ccc([N+](=O)[O-])c(C(F)(F)F)c2)C1=O` the cell viability [1] was 1.05 ± 0.084, the cell viability [2] was 0.983 ± 0.052 and the cell viability [3] was 1 ± 0.042. For the same compound, the “TCF/Wnt firefly luciferase reporter signal” value [4] was 1.02 ± 0.014 and the “TCF/Wnt firefly luciferase reporter signal” value [5] was 0.961 ± 0.044.

For `C/C=C/C1=CC(=O)[C@@H](O)[C@@H]1O` [Terrein], the cell viability [1] was 0.964 ± 0.066, the cell viability [2] was 1.03 ± 0.014 and the cell viability [3] was 0.986 ± 0.011. For the same compound, the “TCF/Wnt firefly luciferase reporter signal” value [4] was 1.25 ± 0.085 and the “TCF/Wnt firefly luciferase reporter signal” value [5] was 1.1 ± 0.11.

`C[n+]1cc2c3c(ccc2c2ccc4cc5c(cc4c21)OCO5)OCO3` showed a cell viability [1] of 1.02 ± 0.021, a cell viability [2] of 1.08 ± 0.12 and a cell viability [3] of 0.99 ± 0.043. The “TCF/Wnt firefly luciferase reporter signal” value [4] was 1 ± 0.081 and the “TCF/Wnt firefly luciferase reporter signal” value [5] was 0.981 ± 0.011.

Compound `CCC(Cc1c(I)cc(I)c(N)c1I)C(=O)O` (stereo not given) has a cell viability [1] of 1.08 ± 0.057, a cell viability [2] of 1.05 ± 0.035 and a cell viability [3] of 1.07 ± 0.028. For the same compound, the “TCF/Wnt firefly luciferase reporter signal” value [4] was 1.035 ± 0.0071 and the “TCF/Wnt firefly luciferase reporter signal” value [5] was 1.04 ± 0.035.

`CCCCCC(=O)O[C@]1(C(C)=O)CC[C@H]2[C@@H]3CCC4=CC(=O)CC[C@]4(C)[C@H]3CC[C@@]21C` was tested, and the cell viability [1] was 0.993 ± 0.0099, the cell viability [2] was 1.04 ± 0.057 and the cell viability [3] was 0.972 ± 0.018. The “TCF/Wnt firefly luciferase reporter signal” value [4] was 0.979 ± 0.087 and the “TCF/Wnt firefly luciferase reporter signal” value [5] was 1.04 ± 0.021.

With `CC(C)=CCC[C@](C)(O)C1CC=C(C)CC1` (stereo not given in full) the cell viability [1] was 1.04 ± 0.063, the cell viability [2] was 0.973 ± 0.081 and the cell viability [3] was 1.1 ± 0.085. The “TCF/Wnt firefly luciferase reporter signal” value [4] was 1.03 ± 0.014 and the “TCF/Wnt firefly luciferase reporter signal” value [5] was 0.996 ± 0.076.

`CC(C[N+](C)(C)C)OC(N)=O` (stereo not given) was tested, and the cell viability [1] was 1.14 ± 0.035, the cell viability [2] was 0.8 ± 0.48 and the cell viability [3] was 1.1 ± 0.12. For the same compound, the “TCF/Wnt firefly luciferase reporter signal” value [4] was 0.925 ± 0.037 and the “TCF/Wnt firefly luciferase reporter signal” value [5] was 1.05 ± 0.071.

`C=CCNC1=C2C[C@@H](C)C[C@H](OC)[C@H](O)[C@@H](C)/C=C(\C)[C@H](OC(N)=O)[C@@H](OC)/C=C\C=C(/C)C(=O)NC(=CC1=O)C2=O` showed a cell viability [1] of 1.07 ± 0.014, a cell viability [2] of 0.623 ± 0.023 and a cell viability [3] of 0.972 ± 0.04. The “TCF/Wnt firefly luciferase reporter signal” value [4] was 0.878 ± 0.15 and the “TCF/Wnt firefly luciferase reporter signal” value [5] was 0.731 ± 0.029.

`Oc1ccc(O)cc1` showed a cell viability [1] of 0.839 ± 0.11, a cell viability [2] of 0.856 ± 0.022 and a cell viability [3] of 0.959 ± 0.1. For the same compound, the “TCF/Wnt firefly luciferase reporter signal” value [4] was 1.14 ± 0.14 and the “TCF/Wnt firefly luciferase reporter signal” value [5] was 1.04 ± 0.2.

`CC(=O)c1cc(CC=C(C)C)c(O)c(CC=C(C)C)c1` showed a cell viability [1] of 1.05 ± 0.014, a cell viability [2] of 1.02 ± 0.035 and a cell viability [3] of 0.95 ± 0.011. For the same compound, the “TCF/Wnt firefly luciferase reporter signal” value [4] was 1.08 ± 0.15 and the “TCF/Wnt firefly luciferase reporter signal” value [5] was 1.14 ± 0.064.

In the case of `C[C@H]1C[C@@H]2[C@H]([C@@H](O)C[C@@]3(C)[C@H]2CC[C@]3(O)C(=O)COC(=O)CCC(=O)O)[C@@]2(C)C=CC(=O)C=C12`, the cell viability [1] is reported as 0.918 ± 0.13, the cell viability [2] is reported as 1.01 ± 0.018 and the cell viability [3] is reported as 0.921 ± 0.012. The “TCF/Wnt firefly luciferase reporter signal” value [4] was 0.964 ± 0.044 and the “TCF/Wnt firefly luciferase reporter signal” value [5] was 0.997 ± 0.061.

`COC(=O)C[C@H]1C(C)(C)[C@@H](OC(C)=O)[C@@H]2CC3C4CC(=O)O[C@@H](c5ccoc5)[C@]4(C)CCC3[C@@]1(C)C2=O` (stereo not given in full) gave a cell viability [1] of 1.05 ± 0.042, a cell viability [2] of 0.946 ± 0.011 and a cell viability [3] of 1.015 ± 0.0071. For the same compound, the “TCF/Wnt firefly luciferase reporter signal” value [4] was 0.966 ± 0.1 and the “TCF/Wnt firefly luciferase reporter signal” value [5] was 1.005 ± 0.0071.

`CCCCCCCCCCCCCCC(C(=O)O)C(O)(CC(=O)OC)C(=O)O` (stereo not given) gave a cell viability [1] of 0.955 ± 0.05, a cell viability [2] of 0.878 ± 0.017 and a cell viability [3] of 0.9505 ± 0.0064. For the same compound, the “TCF/Wnt firefly luciferase reporter signal” value [4] was 0.979 ± 0.086 and the “TCF/Wnt firefly luciferase reporter signal” value [5] was 0.947 ± 0.028.

`CC(C)(C)NCC(O)c1cc(O)cc(O)c1` (stereo not given) showed a cell viability [1] of 1.045 ± 0.0071, a cell viability [2] of 1.02 ± 0.061 and a cell viability [3] of 1.09 ± 0.028. The “TCF/Wnt firefly luciferase reporter signal” value [4] was 0.999 ± 0.03 and the “TCF/Wnt firefly luciferase reporter signal” value [5] was 1.03 ± 0.13.

`COc1ccc(CC(=O)c2ccc(O)cc2O)cc1` showed a cell viability [1] of 0.962 ± 0.054, a cell viability [2] of 0.955 ± 0.14 and a cell viability [3] of 0.995 ± 0.036. The “TCF/Wnt firefly luciferase reporter signal” value [4] was 1.13 ± 0.057 and the “TCF/Wnt firefly luciferase reporter signal” value [5] was 1.07 ± 0.078.

With `CC(=O)OCC(OC(C)=O)C(OC(C)=O)C(OC(C)=O)C(OC(C)=O)C(COC(C)=O)OC(C)=O` (stereo not given) the cell viability [1] was 1.06 ± 0.071, the cell viability [2] was 1 ± 0.066 and the cell viability [3] was 1.045 ± 0.0071. For the same compound, the “TCF/Wnt firefly luciferase reporter signal” value [4] was 0.987 ± 0.047 and the “TCF/Wnt firefly luciferase reporter signal” value [5] was 0.96 ± 0.037.

With `OCCN1C[C@H](O)[C@@H](O)[C@H](O)[C@H]1CO` the cell viability [1] was 0.86 ± 0.15, the cell viability [2] was 0.957 ± 0.19 and the cell viability [3] was 0.97 ± 0.025. The “TCF/Wnt firefly luciferase reporter signal” value [4] was 0.954 ± 0.11 and the “TCF/Wnt firefly luciferase reporter signal” value [5] was 0.988 ± 0.06.

With `O=C(O)/C=C/C=C/c1ccccc1` the cell viability [1] was 0.976 ± 0.16, the cell viability [2] was 0.9625 ± 0.0092 and the cell viability [3] was 0.98 ± 0.0057. The “TCF/Wnt firefly luciferase reporter signal” value [4] was 0.906 ± 0.028 and the “TCF/Wnt firefly luciferase reporter signal” value [5] was 0.729 ± 0.071.

In the case of `C[C@@H]1CCCCCCCCC[C@H](OC(=O)CCC(=O)O)C(=O)/C=C/C(=O)O1`, the cell viability [1] is reported as 1.03 ± 0.05, the cell viability [2] is reported as 1.09 ± 0.11 and the cell viability [3] is reported as 1.02 ± 0.028. The “TCF/Wnt firefly luciferase reporter signal” value [4] was 1.17 ± 0.05 and the “TCF/Wnt firefly luciferase reporter signal” value [5] was 1.09 ± 0.014.

Work on `N[C@@H](Cc1c[nH]c2ccccc12)C(=O)O` yielded a cell viability [1] of 1.07 ± 0.078, a cell viability [2] of 1.07 ± 0.014 and a cell viability [3] of 1.03 ± 0.014. The “TCF/Wnt firefly luciferase reporter signal” value [4] was 1.21 ± 0.028 and the “TCF/Wnt firefly luciferase reporter signal” value [5] was 1.1 ± 0.05.

With `Clc1ccc2c(c1)CCc1cccnc1C2=C1CCNCC1` the cell viability [1] was 0.992 ± 0.011, the cell viability [2] was 1.07 ± 0.021 and the cell viability [3] was 0.97 ± 0.021. The “TCF/Wnt firefly luciferase reporter signal” value [4] was 1 ± 0.015 and the “TCF/Wnt firefly luciferase reporter signal” value [5] was 1.12 ± 0.014.
